# In PubChem BioAssay (Tox21):
# Results filed as inconclusive are left out. A call without a number means that no potency is given here. The source made the active and inactive calls. Calls come from the whole dose curve; as a rule, active = well fitted cell-killing curve with a large enough effect in the repeat runs; inconclusive = weak or mixed curves, or effect the other way; inactive = flat fitted curve, though single readings scatter.
# Assay: Human pregnane X receptor (PXR) small molecule agonists, qHTS cell viability counter screen (AID 1346977); note: nearly all actives have a fitted effect of over 50% in size
# Settings: PXR-Luc HepG2 viability, CellTiter-Fluor, 24 h; series mostly up to 92.4 µM
# Source text: U.S. Tox21 Program National Center for Advancing Translational Sciences [NCATS] NIH Chemical Genomics Center [NCGC] U.S. Environmental Protection Agency [EPA] National Institutes of Environmental Health Sciences [NIEHS] National Toxicology Program [NTP] U.S. Food and Drug Administration [FDA] Tox21 Assay Overview: The human pregnane X receptor (hPXR) regulates the expression of several drug metabolizing enzymes and induction of these proteins is a major mechanism for developing drug resistance in cancer. One such key enzyme catalyzing the drug metabolism is cytochrome P450 3A4 (CYP3A4). Changes in CYP3A4 expression affect drug metabolism, thereby reducing the therapeutic efficacy and altering toxicological response to a drug and which finally causes adverse drug interaction. To screen Tox21 libraries for compounds that activate hPXR-mediated CYP3A4 gene expression, PXR-Luc HepG2 cells were used. Also cytotoxicity of the compounds was tested in parallel by measuring the cell viability using CellTiter-Fluor assay system in the same wells.
# Tox21 Assay Protocol Summary: PXR-Luc HepG2 cells were dispensed at 2,000 per well in 5uL of assay medium containing 5% charcoal-stripped FBS into white solid bottom 1536-well plates (Corning Life Sciences, Corning, NY) using a Multidrop Combi (Thermo Scientific, Waltham, MA) dispenser. The assay plates were incubated at 37 C and 5% CO2 for 5hr, and then 23nL of compounds dissolved in DMSO and positive control were transferred using a Pintool station (Wako, San Diego, CA). The assay plates were incubated at 37C and 5% CO2 for 24hr. For cytotoxicity read, after 23hr incubation at 37C, 1uL CellTiter-Fluor reagent (Promega Corporation, Madison, WI) was added to each well of the assay plates using Flying Reagent Dispenser (FRD, Aurora Discovery, San Diego, CA). After 1hr incubation at 37C and 5% CO2, the fluorescence signal was quantified using a ViewLux plate reader (PerkinElmer, Shelton, CT).
# Potency is the fitted concentration of half-maximal effect.
row,SMILES,Potency
1,CCCCCCCCCCCCCCN(CCO)CCO,61.1 µM (active)
2,O=c1cc(-c2ccccc2)oc2ccc3ccccc3c12,inactive
3,O=C(/C=C/c1ccccc1)OCCc1ccccc1,inactive
4,CCOC(=O)OC(C)OC(=O)[C@@H]1N2C(=O)[C@@H](NC(=O)[C@H](N)c3ccccc3)[C@H]2SC1(C)C (stereo not given in full),inactive
5,O=c1[nH]c2ccc(Cl)cc2o1,inactive
6,O=C1CCCCCCCCCCOCCCCO1,inactive
7,COC(=O)CCS,inactive
8,CC(C)(c1ccccc1)c1ccccc1,inactive
9,Cc1[nH]cnc1CN1CCc2c(c3ccccc3n2C)C1=O,inactive
10,COc1cc(Nc2c(C#N)cnc3cc(OCCCN4CCN(C)CC4)c(OC)cc23)c(Cl)cc1Cl,11.9 µM (active)
11,CN1C(C(=O)Nc2ccccn2)=C(O)c2sccc2S1(=O)=O,inactive
12,C/C=C/C=C/C=O,inactive
13,CCCCN(CCCC)C(C(N)=O)c1ccc(OC)cc1 (stereo not given),inactive
14,CCCC(=O)C(=O)O,inactive
15,C=Cc1ccc(S(=O)(=O)O)cc1,inactive
16,CO[C@]1(NC(=O)CSC(F)F)C(=O)N2C(C(=O)O)=C(CSc3nnnn3CCO)CO[C@H]21,inactive
17,CCCCCCCCN,inactive
18,CC[N+](CC)(CCNC(=O)C(=O)NCC[N+](CC)(CC)Cc1ccccc1Cl)Cc1ccccc1Cl,inactive
19,O=C1c2ccccc2C(=O)C1c1nc2ccccc2c(Br)c1O,inactive
20,Cc1cscn1,inactive

row,SMILES,Potency
1,FC(F)(F)c1ccccc1Cl,inactive
2,Cc1cc(=O)c2c(O)c3c(O)cc(=O)c4c3c3c(cc(O)c1c23)C(C)(C)C=4O,0.73 µM (active)
3,C[C@H]1C[C@H](O)c2ccsc2S1(=O)=O,inactive
4,Cc1cccc(O)c1N,inactive
5,CCC1NC(=O)c2cc(S(N)(=O)=O)c(Cl)cc2N1 (stereo not given),inactive
6,CCCCCCC(C)(C)C(=O)O,inactive
7,CN1C(=O)N(c2ccccc2Br)Cc2cnc(Nc3ccc4c(c3)OCC(CO)O4)nc21 (stereo not given),30.6 µM (active)
8,O=C(O)CCC(=O)C(=O)O,inactive
9,CN1CCCN=C1COC(=O)C(O)(c1ccccc1)C1CCCCC1 (stereo not given),inactive
10,CCCCCCCC/C=C\CCCCCCCCO,inactive
11,C=C(C)C(=O)OCCOCCOC(=O)C(=C)C,inactive
12,CCC(C)COC(=O)CC(C)C (stereo not given),inactive
13,Clc1cc(Cl)nc(Cl)n1,inactive
14,CCCCN1CCCC1C(=O)Nc1c(C)cc(C)cc1C (stereo not given),inactive
15,CCCCCCCCC(CCCCCC)C(=O)O (stereo not given),inactive
16,CCOC(=O)c1ccc(I)cc1,inactive
17,CCCCC(CC)COP(=O)(O)O (stereo not given),inactive
18,CC1CC(C)C(=O)C1=O (stereo not given),inactive
19,O=[N+]([O-])c1cc(C2CCCCC2)c(O)c([N+](=O)[O-])c1,4.31 µM (active)
20,Brc1cc(Br)c(Oc2cc(Br)c(Br)cc2Br)cc1Br,inactive
